# Columns and labels:
# Test in all cases: DAPPL (digital affinity profiling via proximity ligation, sequencing); 10 mM Tris-HCl pH 7.5, 50 mM NaCl, 1 mM DTT, 4% glycerol, room temperature, 30 min; GST-TFs on glutathione beads, 16-mer random dsDNA library, 0.1% formaldehyde crosslink after washing; high values mean tight binding
# FLI1 = biological target: T1, FLI1 (Homo sapiens, UniProt Q01543 1-452); settings: protein: recombinant; tags: N-terminal GST; dsDNA, one strand shown
# T1 sequence: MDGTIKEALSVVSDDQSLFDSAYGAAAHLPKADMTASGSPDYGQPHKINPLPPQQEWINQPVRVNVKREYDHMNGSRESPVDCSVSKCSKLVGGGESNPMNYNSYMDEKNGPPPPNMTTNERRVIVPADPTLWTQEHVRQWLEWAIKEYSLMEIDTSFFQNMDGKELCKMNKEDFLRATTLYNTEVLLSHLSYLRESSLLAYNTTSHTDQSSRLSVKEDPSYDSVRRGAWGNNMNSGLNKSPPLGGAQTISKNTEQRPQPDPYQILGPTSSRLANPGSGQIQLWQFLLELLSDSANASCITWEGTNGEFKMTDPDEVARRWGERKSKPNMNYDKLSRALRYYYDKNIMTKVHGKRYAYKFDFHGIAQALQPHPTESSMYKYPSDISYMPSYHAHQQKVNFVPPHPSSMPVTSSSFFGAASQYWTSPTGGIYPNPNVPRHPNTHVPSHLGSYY
# Summary of the method: (§1)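 Each value of binding signal is a hexamer's read frequency for a factor divided by the same hexamer's frequency in the tag-only sample. Barcoded, bead-captured GST fusions of human transcription factors made in yeast were pooled with that sample and incubated with 200 nmole of a random double-stranded 16-mer DNA library in Tris/NaCl/DTT/glycerol buffer at room temperature for 30 min. Washing, 0.1% formaldehyde crosslinking, proximity ligation, PCR and Illumina NextSeq500 sequencing followed.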
# ELK1 = biological target: T2, ELK1 (Homo sapiens, UniProt P19419 1-428); settings: protein: recombinant; tags: N-terminal GST; dsDNA, one strand shown
# T2 sequence: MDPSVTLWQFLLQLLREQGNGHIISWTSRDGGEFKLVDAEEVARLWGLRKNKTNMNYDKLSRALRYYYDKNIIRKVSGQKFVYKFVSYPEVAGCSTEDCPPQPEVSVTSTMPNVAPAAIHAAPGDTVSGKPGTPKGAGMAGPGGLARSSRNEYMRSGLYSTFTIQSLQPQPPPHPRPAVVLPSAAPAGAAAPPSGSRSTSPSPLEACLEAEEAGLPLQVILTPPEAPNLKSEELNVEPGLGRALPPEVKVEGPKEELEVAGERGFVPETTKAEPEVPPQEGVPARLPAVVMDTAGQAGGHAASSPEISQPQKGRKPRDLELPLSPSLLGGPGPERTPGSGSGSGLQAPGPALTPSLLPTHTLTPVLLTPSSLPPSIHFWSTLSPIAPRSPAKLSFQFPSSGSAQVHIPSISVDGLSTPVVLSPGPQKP
# Summary of the method: as §1
# GABPA = biological target: T3, GABPA (Homo sapiens, UniProt Q06546 1-454); settings: protein: recombinant; tags: N-terminal GST; dsDNA, one strand shown
# T3 sequence: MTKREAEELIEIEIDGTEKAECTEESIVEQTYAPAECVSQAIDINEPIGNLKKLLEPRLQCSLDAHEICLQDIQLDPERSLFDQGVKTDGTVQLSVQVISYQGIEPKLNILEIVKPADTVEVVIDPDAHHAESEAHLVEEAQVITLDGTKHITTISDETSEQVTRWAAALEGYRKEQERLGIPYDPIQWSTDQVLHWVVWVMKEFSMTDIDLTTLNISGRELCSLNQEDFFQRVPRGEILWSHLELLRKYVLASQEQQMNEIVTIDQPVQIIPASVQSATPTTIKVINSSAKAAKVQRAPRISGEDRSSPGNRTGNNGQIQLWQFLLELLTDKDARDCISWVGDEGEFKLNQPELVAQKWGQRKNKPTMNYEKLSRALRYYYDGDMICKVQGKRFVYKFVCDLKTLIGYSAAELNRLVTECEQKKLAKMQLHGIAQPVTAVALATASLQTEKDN
# Summary of the method: as §1
# ERG = biological target: T4, ERG (Homo sapiens, UniProt P11308 1-479); settings: protein: recombinant; tags: N-terminal GST; dsDNA, one strand shown
# T4 sequence: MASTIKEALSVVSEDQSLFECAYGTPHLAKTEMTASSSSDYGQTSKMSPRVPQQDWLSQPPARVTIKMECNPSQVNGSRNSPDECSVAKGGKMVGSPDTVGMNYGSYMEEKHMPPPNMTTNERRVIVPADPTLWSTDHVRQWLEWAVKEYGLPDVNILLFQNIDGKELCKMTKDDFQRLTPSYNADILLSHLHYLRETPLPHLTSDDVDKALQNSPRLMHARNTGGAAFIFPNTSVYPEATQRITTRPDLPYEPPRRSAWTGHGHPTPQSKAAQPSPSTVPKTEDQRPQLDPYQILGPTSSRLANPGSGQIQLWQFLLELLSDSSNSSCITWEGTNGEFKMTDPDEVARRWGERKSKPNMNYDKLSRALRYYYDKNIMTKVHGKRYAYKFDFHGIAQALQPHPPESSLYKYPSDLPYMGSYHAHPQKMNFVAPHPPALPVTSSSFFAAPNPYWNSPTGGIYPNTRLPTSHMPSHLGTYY
# Summary of the method: as §1
# ELF1 = ELF1 (Homo sapiens, UniProt P32519 1-619); settings: protein: recombinant; tags: N-terminal GST; dsDNA, one strand shown
# Sequence of ELF1 (P32519 whole entry): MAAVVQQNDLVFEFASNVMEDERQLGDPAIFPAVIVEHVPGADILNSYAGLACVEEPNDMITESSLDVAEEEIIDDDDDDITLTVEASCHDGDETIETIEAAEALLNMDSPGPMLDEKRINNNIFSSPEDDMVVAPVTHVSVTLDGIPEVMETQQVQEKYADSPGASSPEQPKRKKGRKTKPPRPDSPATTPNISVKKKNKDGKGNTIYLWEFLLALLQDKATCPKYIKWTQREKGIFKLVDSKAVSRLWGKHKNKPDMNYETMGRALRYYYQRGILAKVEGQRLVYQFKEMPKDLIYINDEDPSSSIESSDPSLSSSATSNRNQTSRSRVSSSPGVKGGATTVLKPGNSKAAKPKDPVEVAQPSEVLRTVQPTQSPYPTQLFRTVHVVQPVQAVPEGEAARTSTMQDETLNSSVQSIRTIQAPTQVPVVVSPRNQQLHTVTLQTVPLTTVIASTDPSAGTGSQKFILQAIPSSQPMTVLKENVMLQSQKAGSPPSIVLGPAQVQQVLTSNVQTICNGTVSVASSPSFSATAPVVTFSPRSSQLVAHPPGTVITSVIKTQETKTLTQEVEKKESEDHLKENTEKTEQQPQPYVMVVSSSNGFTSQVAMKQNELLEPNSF
# Summary of the method: as §1
# EHF = biological target: T5, EHF (Homo sapiens, UniProt Q9NZC4 1-300); settings: protein: recombinant; tags: N-terminal GST; dsDNA, one strand shown
# T5 sequence: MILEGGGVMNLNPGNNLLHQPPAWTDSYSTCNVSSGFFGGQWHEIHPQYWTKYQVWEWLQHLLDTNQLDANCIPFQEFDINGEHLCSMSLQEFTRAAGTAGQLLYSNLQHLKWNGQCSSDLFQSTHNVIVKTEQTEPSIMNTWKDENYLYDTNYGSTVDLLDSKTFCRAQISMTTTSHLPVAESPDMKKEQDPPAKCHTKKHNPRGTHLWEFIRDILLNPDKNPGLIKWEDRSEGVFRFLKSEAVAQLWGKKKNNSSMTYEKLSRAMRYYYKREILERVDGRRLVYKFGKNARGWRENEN
# Summary of the method: as §1
# SPI1 = SPI1 (Homo sapiens, UniProt P17947 1-270); settings: protein: recombinant; tags: N-terminal GST; dsDNA, one strand shown
# Summary of the method: as §1
# SPIB = SPIB (Homo sapiens, UniProt Q01892 1-262); settings: protein: recombinant; tags: N-terminal GST; dsDNA, one strand shown
# Sequence of SPIB (Q01892 whole entry): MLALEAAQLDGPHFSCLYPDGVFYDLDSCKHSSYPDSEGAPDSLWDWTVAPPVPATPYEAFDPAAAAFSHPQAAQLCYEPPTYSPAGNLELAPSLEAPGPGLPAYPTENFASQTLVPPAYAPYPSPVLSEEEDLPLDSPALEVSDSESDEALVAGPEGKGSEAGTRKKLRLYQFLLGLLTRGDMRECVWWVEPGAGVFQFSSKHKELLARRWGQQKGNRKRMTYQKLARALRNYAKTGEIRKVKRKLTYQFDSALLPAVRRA
# Summary of the method: as §1
# ELK3 = biological target: T6, ELK3 (Homo sapiens, UniProt P41970 1-407); settings: protein: recombinant; tags: N-terminal GST; dsDNA, one strand shown
# T6 sequence: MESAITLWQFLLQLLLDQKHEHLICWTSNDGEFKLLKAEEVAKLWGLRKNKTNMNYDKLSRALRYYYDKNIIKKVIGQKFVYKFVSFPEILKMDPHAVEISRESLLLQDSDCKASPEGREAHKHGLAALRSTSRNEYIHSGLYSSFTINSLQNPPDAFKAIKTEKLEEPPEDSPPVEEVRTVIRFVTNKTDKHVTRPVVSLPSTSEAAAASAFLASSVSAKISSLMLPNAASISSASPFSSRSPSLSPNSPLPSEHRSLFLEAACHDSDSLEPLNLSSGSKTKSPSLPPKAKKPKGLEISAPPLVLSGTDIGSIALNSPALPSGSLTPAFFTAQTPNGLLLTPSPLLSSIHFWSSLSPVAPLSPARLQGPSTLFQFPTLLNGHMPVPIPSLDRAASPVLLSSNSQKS
# Summary of the method: as §1
# FEV = biological target: T7, FEV (Homo sapiens, UniProt Q99581 1-238); settings: protein: recombinant; tags: N-terminal GST; dsDNA, one strand shown
# T7 sequence: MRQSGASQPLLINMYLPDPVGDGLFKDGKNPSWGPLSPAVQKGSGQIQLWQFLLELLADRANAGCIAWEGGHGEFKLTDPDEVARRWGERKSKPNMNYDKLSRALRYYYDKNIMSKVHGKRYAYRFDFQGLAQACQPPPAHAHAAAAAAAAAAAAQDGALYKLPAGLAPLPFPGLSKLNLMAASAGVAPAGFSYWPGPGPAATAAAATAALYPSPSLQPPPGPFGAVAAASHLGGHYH
# Summary of the method: as §1
# ETV5 = ETV5 (Homo sapiens, UniProt P41161 1-510); settings: protein: recombinant; tags: N-terminal GST; dsDNA, one strand shown
# Sequence of ETV5 (P41161 whole entry): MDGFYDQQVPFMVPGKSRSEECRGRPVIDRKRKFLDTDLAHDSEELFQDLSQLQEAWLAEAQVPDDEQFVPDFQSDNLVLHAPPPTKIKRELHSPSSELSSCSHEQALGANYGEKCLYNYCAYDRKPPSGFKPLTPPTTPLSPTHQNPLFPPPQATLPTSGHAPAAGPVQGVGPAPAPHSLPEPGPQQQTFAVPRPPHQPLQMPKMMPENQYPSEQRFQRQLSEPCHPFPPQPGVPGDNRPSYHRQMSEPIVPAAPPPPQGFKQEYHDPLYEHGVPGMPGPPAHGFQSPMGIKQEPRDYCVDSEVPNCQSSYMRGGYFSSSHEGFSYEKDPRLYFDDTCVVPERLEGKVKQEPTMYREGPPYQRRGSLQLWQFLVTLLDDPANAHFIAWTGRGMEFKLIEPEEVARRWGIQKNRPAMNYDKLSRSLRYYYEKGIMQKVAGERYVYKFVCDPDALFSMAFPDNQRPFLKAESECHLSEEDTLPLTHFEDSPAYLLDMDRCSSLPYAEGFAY
# Summary of the method: as §1
# HSF1 = HSF1 (Homo sapiens, UniProt Q00613 1-529); settings: protein: recombinant; tags: N-terminal GST; chain copies: 3; dsDNA, one strand shown
# Sequence of HSF1 (Q00613 whole entry): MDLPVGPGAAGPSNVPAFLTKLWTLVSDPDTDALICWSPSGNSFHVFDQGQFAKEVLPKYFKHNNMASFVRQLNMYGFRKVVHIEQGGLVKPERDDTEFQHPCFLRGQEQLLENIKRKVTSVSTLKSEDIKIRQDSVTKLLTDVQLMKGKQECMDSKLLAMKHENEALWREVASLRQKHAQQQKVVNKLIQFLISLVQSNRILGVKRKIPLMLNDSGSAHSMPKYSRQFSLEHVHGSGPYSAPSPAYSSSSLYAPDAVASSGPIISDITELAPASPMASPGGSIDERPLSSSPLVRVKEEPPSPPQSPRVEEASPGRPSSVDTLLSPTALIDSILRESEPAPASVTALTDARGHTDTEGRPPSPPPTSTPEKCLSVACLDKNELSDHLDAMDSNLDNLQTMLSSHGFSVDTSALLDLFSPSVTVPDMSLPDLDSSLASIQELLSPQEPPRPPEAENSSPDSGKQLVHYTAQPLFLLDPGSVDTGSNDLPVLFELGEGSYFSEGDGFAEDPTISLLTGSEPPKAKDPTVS
# Summary of the method: as §1
# SPIC = biological target: T8, SPIC (Homo sapiens, UniProt Q8N5J4 1-248); settings: protein: recombinant; tags: N-terminal GST; dsDNA, one strand shown
# T8 sequence: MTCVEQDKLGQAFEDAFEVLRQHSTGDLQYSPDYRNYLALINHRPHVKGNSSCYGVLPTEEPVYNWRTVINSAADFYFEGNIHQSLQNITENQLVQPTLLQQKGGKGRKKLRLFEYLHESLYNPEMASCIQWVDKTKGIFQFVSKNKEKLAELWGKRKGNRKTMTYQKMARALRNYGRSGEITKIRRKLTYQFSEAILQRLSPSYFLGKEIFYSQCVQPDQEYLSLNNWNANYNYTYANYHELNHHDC
# Summary of the method: as §1
# ELF4 = ELF4 (Homo sapiens, UniProt Q99607 1-663); settings: protein: recombinant; tags: N-terminal GST; dsDNA, one strand shown
# Sequence of ELF4 (Q99607 whole entry): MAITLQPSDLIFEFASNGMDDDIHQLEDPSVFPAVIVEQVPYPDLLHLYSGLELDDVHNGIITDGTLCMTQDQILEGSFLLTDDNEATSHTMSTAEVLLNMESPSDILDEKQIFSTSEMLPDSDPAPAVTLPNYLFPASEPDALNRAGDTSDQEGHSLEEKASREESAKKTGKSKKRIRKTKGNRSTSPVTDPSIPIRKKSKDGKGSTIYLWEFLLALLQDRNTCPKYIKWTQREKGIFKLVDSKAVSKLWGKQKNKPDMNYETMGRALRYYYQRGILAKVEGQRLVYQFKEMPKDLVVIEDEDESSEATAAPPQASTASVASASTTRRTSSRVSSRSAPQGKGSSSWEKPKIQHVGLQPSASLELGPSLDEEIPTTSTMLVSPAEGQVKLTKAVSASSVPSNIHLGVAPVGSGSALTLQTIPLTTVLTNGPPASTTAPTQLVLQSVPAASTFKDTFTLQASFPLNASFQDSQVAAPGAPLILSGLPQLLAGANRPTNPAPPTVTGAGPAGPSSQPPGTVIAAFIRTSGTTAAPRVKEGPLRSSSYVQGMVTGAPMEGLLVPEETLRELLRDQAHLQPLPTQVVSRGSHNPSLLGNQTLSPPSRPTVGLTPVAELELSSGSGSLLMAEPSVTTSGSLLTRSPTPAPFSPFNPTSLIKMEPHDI
# Summary of the method: as §1
# ELK4 = biological target: T9, ELK4 (Homo sapiens, UniProt P28324-2 1-405); settings: protein: recombinant; tags: N-terminal GST; dsDNA, one strand shown
# T9 sequence: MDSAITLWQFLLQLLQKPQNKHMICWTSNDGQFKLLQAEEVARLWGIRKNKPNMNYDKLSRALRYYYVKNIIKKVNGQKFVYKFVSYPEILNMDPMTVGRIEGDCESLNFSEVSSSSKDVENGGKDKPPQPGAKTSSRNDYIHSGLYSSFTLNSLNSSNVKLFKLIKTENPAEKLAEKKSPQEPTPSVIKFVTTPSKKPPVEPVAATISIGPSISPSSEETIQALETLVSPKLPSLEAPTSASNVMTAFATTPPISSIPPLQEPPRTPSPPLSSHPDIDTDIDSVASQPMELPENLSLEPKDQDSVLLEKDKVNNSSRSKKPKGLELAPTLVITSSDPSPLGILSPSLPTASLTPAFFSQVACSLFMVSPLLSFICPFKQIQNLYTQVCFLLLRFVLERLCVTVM
# Summary of the method: as §1
# ETV2 = biological target: T10, ETV2 (Homo sapiens, UniProt O00321 1-342); settings: protein: recombinant; tags: N-terminal GST; dsDNA, one strand shown
# T10 sequence: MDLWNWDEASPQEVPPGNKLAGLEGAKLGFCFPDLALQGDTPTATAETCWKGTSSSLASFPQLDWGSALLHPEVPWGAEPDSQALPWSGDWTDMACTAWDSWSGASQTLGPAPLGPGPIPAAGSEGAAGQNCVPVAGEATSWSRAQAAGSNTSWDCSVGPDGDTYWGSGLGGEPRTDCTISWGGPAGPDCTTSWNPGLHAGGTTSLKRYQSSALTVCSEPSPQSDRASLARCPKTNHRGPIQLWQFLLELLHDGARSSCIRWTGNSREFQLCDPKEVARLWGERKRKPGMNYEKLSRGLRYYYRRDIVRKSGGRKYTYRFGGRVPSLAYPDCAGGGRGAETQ
# Summary of the method: as §1
# ELF3 = biological target: T11, ELF3 (Homo sapiens, UniProt P78545 1-371); settings: protein: recombinant; tags: N-terminal GST; dsDNA, one strand shown
# T11 sequence: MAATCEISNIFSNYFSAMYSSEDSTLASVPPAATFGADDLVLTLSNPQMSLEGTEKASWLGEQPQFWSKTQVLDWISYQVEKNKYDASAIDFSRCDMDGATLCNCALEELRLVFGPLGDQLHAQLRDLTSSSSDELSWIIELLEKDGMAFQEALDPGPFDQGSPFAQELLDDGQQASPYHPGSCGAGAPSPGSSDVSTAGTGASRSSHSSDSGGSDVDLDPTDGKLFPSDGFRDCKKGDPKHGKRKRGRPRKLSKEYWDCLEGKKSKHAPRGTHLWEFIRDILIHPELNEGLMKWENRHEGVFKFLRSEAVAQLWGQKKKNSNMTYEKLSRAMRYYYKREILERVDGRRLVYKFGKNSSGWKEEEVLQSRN
# Summary of the method: as §1
# CRX = CRX (Homo sapiens, UniProt O43186 1-299); settings: protein: recombinant; tags: N-terminal GST; dsDNA, one strand shown
# Sequence of CRX (O43186 whole entry): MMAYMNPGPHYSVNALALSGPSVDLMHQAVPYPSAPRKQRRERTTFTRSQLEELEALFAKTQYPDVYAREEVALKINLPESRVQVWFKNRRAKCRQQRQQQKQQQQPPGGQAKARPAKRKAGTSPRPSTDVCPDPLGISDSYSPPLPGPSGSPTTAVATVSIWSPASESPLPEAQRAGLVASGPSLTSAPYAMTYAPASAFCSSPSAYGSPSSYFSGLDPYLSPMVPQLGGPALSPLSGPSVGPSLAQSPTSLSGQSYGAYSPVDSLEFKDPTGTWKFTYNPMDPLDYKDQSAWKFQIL
# Summary of the method: as §1
# ETV1 = ETV1 (Homo sapiens, UniProt P50549 1-477); settings: protein: recombinant; tags: N-terminal GST; dsDNA, one strand shown
# Sequence of ETV1 (P50549 whole entry): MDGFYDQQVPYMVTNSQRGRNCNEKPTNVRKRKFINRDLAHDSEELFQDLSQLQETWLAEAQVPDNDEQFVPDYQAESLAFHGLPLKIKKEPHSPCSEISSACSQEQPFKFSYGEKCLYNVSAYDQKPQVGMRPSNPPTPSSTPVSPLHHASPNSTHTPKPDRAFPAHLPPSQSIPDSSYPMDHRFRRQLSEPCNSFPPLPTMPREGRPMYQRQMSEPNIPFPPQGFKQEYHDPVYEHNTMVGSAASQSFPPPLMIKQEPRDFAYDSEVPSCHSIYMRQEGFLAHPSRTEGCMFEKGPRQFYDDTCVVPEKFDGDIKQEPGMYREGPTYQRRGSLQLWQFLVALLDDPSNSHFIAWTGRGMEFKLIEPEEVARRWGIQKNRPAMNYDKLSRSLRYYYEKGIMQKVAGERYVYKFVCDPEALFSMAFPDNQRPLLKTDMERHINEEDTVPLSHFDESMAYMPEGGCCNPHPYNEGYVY
# Summary of the method: as §1
sequence,measurement,setting,value
TGCGCT,binding signal,FLI1,"1.27 fold enrichment (6-mer frequency, TF over GST control)"
same,binding signal,ELK1,"1.3 fold enrichment (6-mer frequency, TF over GST control)"
same,binding signal,GABPA,"1.13 fold enrichment (6-mer frequency, TF over GST control)"
same,binding signal,ERG,"1.25 fold enrichment (6-mer frequency, TF over GST control)"
same,binding signal,ELF1,"1.19 fold enrichment (6-mer frequency, TF over GST control)"
same,binding signal,EHF,"1.25 fold enrichment (6-mer frequency, TF over GST control)"
same,binding signal,SPI1,"1.11 fold enrichment (6-mer frequency, TF over GST control)"
same,binding signal,SPIB,"1.31 fold enrichment (6-mer frequency, TF over GST control)"
same,binding signal,ELK3,"1.25 fold enrichment (6-mer frequency, TF over GST control)"
same,binding signal,FEV,"1.25 fold enrichment (6-mer frequency, TF over GST control)"
same,binding signal,ETV5,"1.28 fold enrichment (6-mer frequency, TF over GST control)"
same,binding signal,HSF1,"1.07 fold enrichment (6-mer frequency, TF over GST control)"
same,binding signal,SPIC,"1.24 fold enrichment (6-mer frequency, TF over GST control)"
same,binding signal,ELF4,"1.19 fold enrichment (6-mer frequency, TF over GST control)"
same,binding signal,ELK4,"1.46 fold enrichment (6-mer frequency, TF over GST control)"
same,binding signal,ETV2,"1.35 fold enrichment (6-mer frequency, TF over GST control)"
same,binding signal,ELF3,"1.04 fold enrichment (6-mer frequency, TF over GST control)"
same,binding signal,CRX,"1.2 fold enrichment (6-mer frequency, TF over GST control)"
same,binding signal,ETV1,"1.17 fold enrichment (6-mer frequency, TF over GST control)"

# From publication PMC7862700, “An all-to-all approach to the identification of sequence-specific readers for epigenetic DNA modifications on cytosine”
